Hits are enriched below; roughly 21% of the tested compounds scored in any of these assays.
NS1 function inh = qHTS Assay for Inhibitors of Influenza NS1 Protein Function | hit rate 0.4% among 270,000 | Potency, µM (titrated, usually from 46.1 µM), for the others: at the highest dose activity, positive = more growth; calls by dose curve; also: potency is read from the fitted curve at half-maximal effect; actives are rising curves; nearly all actives have a fitted effect of over 50% in size
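Read-out: OD600 growth recovery of NS1-expressing budding yeast. Cells grown overnight at 30C in -URA glucose medium, washed, resuspended and diluted 1:100 in 2% galactose assay medium, pH 6.0. Same strain lacking NS1 served as positive control.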
Pf growth 48h = Primary qHTS for delayed death inhibitors of the malarial parasite plastid, 48 hour incubation; P. falciparum luciferase growth in erythrocytes, 48 h; Potency, µM (top dose mostly 28.7 µM), for the others: at the highest dose activity change, negative = inhibition, usual class: inhibitors; hit rate 5.9% among 310,000; also: potency is read from the fitted curve at half-maximal effect; % is scaled to controls: 0 for no effect and ±100 for the full control effect
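Luminescence readout; reporter = integrated firefly luciferase in P. falciparum. RBC culture at 2% hematocrit, 0.1% parasitemia final, 37 C/5% CO2; decreased signal taken as growth inhibition.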
SARS PLP yeast = qHTS of Yeast-based Assay for SARS-CoV PLP; S. cerevisiae expressing SARS-CoV PLpro, growth rescue; Potency, µM (titrated, usually from 32.9 µM), without a hit: top-dose activity, positive = growth rescue, hits mostly activators; hit rate 0.19% among 330,000; calls by dose curve; also: potency is read from the fitted curve at half-maximal effect; 0% is about no effect; nearly all actives have a fitted effect of over 55% in size
CHX counter = Cycloheximide Counterscreen for Small Molecule Inhibitors of Shiga Toxin; hit rate 12% among 300,000; max response, %; cell reporter, cycloheximide protein synthesis inhibition counterscreen; AID 2314, 2010; in the data active = max response mostly above about 13%, no sharp cut-off; inactive = mostly below about 14%; also: read at 38.3 µM for the half of the compounds with a filed dose; 0% is about no effect
Shiga toxin inh = A qHTS for Small Molecule Inhibitors of Shiga Toxin. hit rate 9.2% among 290,000. AID 2315, 2010. Vero cells, Shiga toxin protein synthesis inhibition reporter. inhibition, % at 38.7 µM; in the data active = inhibition mostly above about 28%, no sharp cut-off; inactive = mostly below about 43%; also: 0% is about no effect
Pf growth 96h = Primary qHTS for delayed death inhibitors of the malarial parasite plastid, 96 hour incubation | P. falciparum luciferase reporter growth, 96 h | Potency, µM (doses to about 28.7 µM), inactives show at the top dose activity change, negative = inhibition, actives largely listed as inhibitors | hit rate 6.9% among 320,000 | AID 504834, 2011; also: potency is read from the fitted curve at half-maximal effect; % is scaled to controls: 0 for no effect and ±100 for the full control effect
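P. falciparum expressing integrated firefly luciferase grown in erythrocytes (2% hematocrit, 0.05% parasitemia final) with compounds for 96 hours at 37 C, 5% CO2. Growth inhibition read as loss of luminescence after adding luciferase detection reagent.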
Starred values were filed as active, the others as inactive; ? = inconclusive; . = not tested or not shown; + = active, no number; [ ] = dose if it differs, or a comment. Unless noted, calls follow the shape of the dose curve; as a rule, active = well fitted inhibition curve with a large enough effect; inconclusive = small, poorly fitted or top-dose-only effect, or another doubt; inactive = no such curve, though single readings can be large or run the other way.

SMILES | NS1 function inh | Pf growth 48h | SARS PLP yeast | CHX counter | Shiga toxin inh | Pf growth 96h
Cc1ccc(S(=O)(=O)Nc2cccc(C(=O)NCC3CCCO3)c2)cc1F (stereo not drawn) | . | -6.6% | 1.5% | . | . | -2.0%
Cc1c(C(=O)NC(C(C)C)C(C)C)cccc1[N+](=O)[O-] | 4.0% | 13.6% | -7.5% | -1.1 | -1.0 | 13.7%
COc1ccccc1C1CC(=O)Nc2cc(C)c(C)cc21 (stereo not drawn) | 28.1% | -21.3% | 0.2% | 2.1 | . | 13.1µM*
Cc1cccc(NC(=S)NCc2ccccc2Cl)c1C | 6.9% | ? | 0.8% | 8.8 | -11.4 | ?
O=C(Nc1ccccc1C(=O)N/N=C/c1ccco1)c1ccccc1 | -5.7% | 28.4% | -23.9% | 16.6 | + | 23.0%
Cc1ccnc(-n2c(C)nc3ccccc3c2=O)c1 | -9.8% | 70.5% | 18.0% | 12.4* | 44.2 | 104.0%
CC(C)Sc1cc(Cl)nc(NC(=O)Nc2ccccc2)n1 | 1.4% | 1.7%[0.00184 µM] | -0.9% | 29.1* | 49.8 | 15.2%
COc1ccccc1NS(=O)(=O)c1cccc(C(=O)N(C)Cc2cccs2)c1 | -3.2% | -11.9% | 3.1% | 6.3 | 17.4 | -25.6%
Cn1cc(C(=O)Nc2ccc(F)c(Cl)c2)cn1 | -9.6% | 35.4% | 12.2% | 10.1 | 43.2 | 2.5%
Cc1oc(-c2ccc3c(c2)OCCO3)cc1C(=O)O | -188.0% | ? | -10.6% | -8.6 | -33.1 | ?
COc1ccc(/C=C(/NC(=O)c2ccc(Br)cc2)C(=O)N2CCOCC2)cc1 | -3.1% | ? | 2.3% | 4.8 | -30.3 | ?
Cc1ccc(CN2CN(S(=O)(=O)c3cccs3)c3nc4ccccc4nc32)cc1 | -1.4% | ? | 5.1% | 90.8* | 81.4* | 66.0%
COc1ccc(C2CC2/C(=N/O)c2ccccn2)cc1 (stereo not drawn) | . | 325.7% | ? | 20.8* | 107.7* | -49.0%
C/C(=N/NC(=O)CNC(=O)COc1ccccc1)c1ccco1 | 0.2% | 7.4% | 7.7% | 0.8 | -1.1 | 20.8%
COc1cc(CNCCc2ccc(S(N)(=O)=O)cc2)ccc1OCc1ccc(Cl)cc1 | 2.5% | 8.28µM* | -7.6% | -3.6 | 10.8 | 6.57µM*
CCOC(=O)C1=C(COC(=O)/C=C/c2ccc(OC)cc2)NC(=O)NC1C (stereo not drawn) | . | ? | -2.6% | . | . | 6.8%
O=C(Nc1ccccc1)N(C1=NCCCCS1)c1ccccc1 | -17.7% | 36.5% | -1.1% | 23.7* | 56.0 | .
Cc1cccn2c(=O)c3cc(C(=O)NCc4ccc(F)cc4)c(=N)n(CC4CCCO4)c3nc12 (stereo not drawn) | 5.0% | 4.15µM* | -6.1% | 9.0 | -1.0 | 2.94µM*
COc1ccccc1C(O)(C(=O)NNc1cccc(C)c1)c1ccccc1OC | -3.6% | 20.9% | -8.0% | -0.7 | -9.9 | 2.62µM*
CCOC(=O)C1(CCc2ccccc2)CCN(C(=O)[C@@H]2C[C@@H](C)NC(=S)N2)CC1 | 7.5% | ? | -2.6% | 13.3* | 15.2 | ?
O=C(Nc1nnc(-c2cccs2)s1)C1CC1 | -0.1% | 69.3% | 5.5% | 9.2 | 15.6 | 18.1%
O=C(Nc1cccc(NC(=O)c2ccc(-c3ccc(Br)cc3)o2)c1)c1ccccc1 | 1.7% | . | 8.5% | -9.4 | -10.8 | 43.1%
CCC(=O)Nc1ccc(NC(=O)c2ccc3ccccc3c2)cc1 | 7.8% | 86.0% | -2.8% | 9.5 | . | 128.5%
O=C(NCCCN1CCCC1=O)c1csc2ccccc12 | 1.1% | 15.8% | 2.9% | 11.9* | 16.7 | .
CC(=O)N1N=C(c2ccc(C)o2)CC1c1cccc(F)c1 (stereo not drawn) | -1.4% | -20.1% | 1.1% | -1.2 | -7.9 | 33.8%
SMILES | NS1 function inh | Pf growth 48h | SARS PLP yeast | CHX counter | Shiga toxin inh | Pf growth 96h
CC(C)Cn1c(CN2CCN(C(=O)c3ccco3)CC2)nc2c1c(=O)n(C)c(=O)n2C | . | 4.5% | -2.6% | -1.5 | -19.8 | 69.0%
CC(C)c1ccc(/C=N/NC(=O)c2cccc(Cl)c2)cc1 | -8.8% | 8.1% | -18.6% | 48.9* | + | ?
CC1CCN(S(=O)(=O)c2c[nH]c(=O)[nH]c2=O)CC1 | . | -2.4% | -9.5% | . | . | 1.3%
CN1CCN(Cc2nc3c(c(=O)n(C)c(=O)n3C)n2CCc2ccccc2)CC1 | -38.9% | . | . | . | . | .
CCOc1ccc2ccccc2c1CNCCN1CCOCC1 | -7.7% | 13.1µM* | -1.2% | 1.7 | -4.7 | 5.22µM*
Cc1ccc(N(Cc2ccco2)C(=O)c2ccc(N3CCCCC3)c([N+](=O)[O-])c2)cc1 | 26.5% | 0.0% | -3.7% | 43.7* | 105.6* | 11.7µM*
O=C(c1ccc2c(c1)OCCO2)N1CCN(Cc2ccccc2)CC1 | -54.3% | 11.9% | 6.9% | 15.3* | 37.8 | ?
O=C(CNC(=O)c1ccccc1)OCC(=O)N1N=C(c2ccc(Cl)cc2)CC1c1ccco1 (stereo not drawn) | . | ? | -10.1% | 5.0 | 11.5 | 3.1%
CCCN1C(=O)/C(=C/c2ccc3c(c2)OCO3)NC1=S | . | 3.0% | 5.8% | 10.7 | 4.9 | 9.28µM*
CCOc1ccc(-c2cccc(NC(=O)COc3ccccc3)c2)nn1 | -2.6% | -6.1% | -2.9% | 26.6* | 18.8 | ?
CC(C)(C)C1CCC(C(=O)Nc2nccs2)CC1 (stereo not drawn) | 4.2% | 10.3% | 6.8% | 15.5 | 47.1* | ?
O=C(N/N=C/c1ccc(-c2cccc([N+](=O)[O-])c2)o1)c1cccs1 | 6.4% | 11.7% | 0.4% | 12.6* | 6.2 | ?
COc1ccc(N(C(=O)Cn2nnc3ccccc32)C(C(=O)NCc2ccco2)c2ccncc2)cc1 (stereo not drawn) | -9.1% | -12.8% | 2.3% | -1.8 | -21.0 | 16.3%
O=C(c1cc([N+](=O)[O-])ccc1N1CCOCC1)N1CCN(S(=O)(=O)c2cc(Cl)ccc2Cl)CC1 | . | 10.4µM* | 2.3% | . | . | ?
O=c1c2ccccc2nc(CN2CCCCCC2)n1-c1ccc(F)cc1 | ? | ? | -6.2% | -1.6 | -6.4 | .
c1ccc(-c2ncnc3cc4n(c23)CCC4)cc1 | 0.9% | -19.4% | 16.5% | -4.9 | -18.9 | ?
CCOC(=O)C1CCCN(C(=O)CCNS(=O)(=O)c2cc(Br)cnc2N)C1 (stereo not drawn) | 11.3% | -3.2% | ? | -1.9 | -5.5 | 97.0%
Cn1c(=O)c([N+](=O)[O-])c(N2CCN(Cc3ccc4c(c3)OCO4)CC2)c2ccccc21 | -5.5% | 11.7µM* | -0.1% | 7.8 | 11.8 | 11.7µM*
CCCOc1ccc(C(=O)Nc2cc(S(=O)(=O)N3CCOCC3)ccc2N2CCOCC2)cc1 | . | 11.7µM* | -0.1% | . | . | ?
CCOC(=O)/C=c1\s/c(=C(\C#N)C(=O)NC)n(-c2ccccc2)c1=O | 17.0% | 33.3% | 1.9% | -0.2 | -3.0 | 43.3%
O=C(Cn1nnc2ccccc2c1=O)N[C@H](C(=O)O)c1ccccc1 | 5.3% | -3.4% | 2.3% | -2.3 | -15.3 | 13.9%
COc1ccc(-c2nnc(SCC(=O)NCCC(C)C)nc2-c2ccc(OC)c(OC)c2)cc1OC | 6.9% | ? | 1.1% | 11.6 | 3.1 | ?

Assay outcomes: PubChem, National Center for Advancing Translational Sciences (NCATS)
